RECQ1 inh = RECQ1 (human) helicase inhibition | P46063 | RECQ1 DNA unwinding, red fluorescence kinetic read | Potency, µM (top dose mostly 57.3 µM), actives largely listed as inhibitors | 240,000 tested, 0.54% active | AID 2549; note: nearly all actives have a fitted effect of over 30% in size
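RECQ1T1 50 nM; forked duplex (20 bp + 30-nt ss tails) 200 nM, ATP 2 mM final; pH 8.0, 2 mM MgCl2, 2.5 ug/ml poly(dI-dC); 15 min compound preincubation; discontinuous kinetic read over 2 h at RT.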
TRb-SRC2 inh = TRbeta-SRC2 interaction inhibition; P10828; 280,000 tested, 0.065% active; TRbeta-SRC2 peptide binding, fluorescence polarization; receptor liganded with 1 µM T3; Potency, µM (top dose mostly 106 µM), actives largely listed as inhibitors; AID 1469; note: nearly all actives have a fitted effect of over 50% in size
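Decrease in fluorescence polarization of 20 nM Texas Red SRC2 coactivator peptide flagged inhibition of its binding to 0.6 uM TRb LBD; 1 uM T3 included, incubation 5 hr, ex 555/em 632 nm.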
GoLoco inh red = RGS12 GoLoco-Gai1 interaction inhibition | 230,000 tested, 0.44% active | AID 880 | Potency, µM (series often up to 61.6 µM), hits mostly inhibitors | Gai1:RGS12 GoLoco peptide FP, rhodamine, 10 min; active = well fitted inhibition curve with a large enough effect, not every such curve was filed as active; inactive = no such curve, though single readings can be large or run the other way; note: nearly all actives have a fitted effect of over 30% in size
Target sequence (P63096 whole entry, looked up): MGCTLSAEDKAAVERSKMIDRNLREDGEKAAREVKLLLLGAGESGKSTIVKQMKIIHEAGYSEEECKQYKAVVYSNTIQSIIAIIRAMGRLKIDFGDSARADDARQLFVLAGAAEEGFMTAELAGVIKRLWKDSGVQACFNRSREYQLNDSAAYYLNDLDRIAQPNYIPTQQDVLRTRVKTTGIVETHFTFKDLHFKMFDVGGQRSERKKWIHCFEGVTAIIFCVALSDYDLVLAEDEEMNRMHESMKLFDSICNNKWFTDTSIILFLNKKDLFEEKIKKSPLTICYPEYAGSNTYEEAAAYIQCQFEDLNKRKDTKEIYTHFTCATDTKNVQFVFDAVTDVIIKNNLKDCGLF
TexasRed fluor = alters Texas Red total fluorescence, flagging assay interference; TRb/SRC2 Texas Red total fluorescence interference; AID 1479; Potency, µM (titrated, usually from 106 µM); 280,000 tested, 0.29% active; active = well fitted curve in either direction with a large enough effect; inconclusive = small, poorly fitted or top-dose-only effect
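Flags fluorescent or light-absorbing compounds by total fluorescence, S + 2P, at 555 nm excitation and 632 nm emission. Mixture: 20 nM Texas Red SRC2 peptide, 0.6 uM human TRb LBD, 1 uM T3, 5% DMSO; compound exposure 5 h at ambient temperature.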
BLM helicase inh = Bloom syndrome helicase (human) inhibition; Potency, µM (doses to about 56.1 µM), usual class: inhibitors; 350,000 tested, 0.2% active; AID 2528; recombinant BLM DNA unwinding, fluorescence dequenching; P54132; note: nearly all actives have a fitted effect of over 35% in size
APE1 inh-1 = APE1 (human) endonuclease inhibition; P27695; recombinant APE1, TAMRA/BHQ-2 abasic DNA cleavage fluorescence; Potency, µM (titrated, usually from 65.8 µM), usual class: inhibitors; 350,000 tested, 0.35% active; note: nearly all actives have a fitted effect of over 55% in size
Target sequence (P27695 whole entry, looked up): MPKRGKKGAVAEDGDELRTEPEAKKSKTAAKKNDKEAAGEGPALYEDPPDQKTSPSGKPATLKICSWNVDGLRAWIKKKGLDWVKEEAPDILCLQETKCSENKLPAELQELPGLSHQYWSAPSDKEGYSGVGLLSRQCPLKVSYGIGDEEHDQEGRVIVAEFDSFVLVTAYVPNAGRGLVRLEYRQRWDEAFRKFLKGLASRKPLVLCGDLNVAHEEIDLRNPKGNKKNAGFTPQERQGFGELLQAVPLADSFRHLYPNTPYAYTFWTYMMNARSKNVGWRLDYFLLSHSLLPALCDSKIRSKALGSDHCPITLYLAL
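Compound pre-exposure to 0.75 nM APE1, 15 min at ambient temperature. Reaction initiated with 50 nM TAMRA/BHQ-2 THF substrate, read immediately in kinetic mode, 525 nm excitation, 598 nm emission.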
DNA dye displace = DNA dye displacement counter-screen activity. DNA fluorescent dye displacement counterscreen, fluorescence. Potency, µM (doses to about 28.5 µM), most hits filed as inhibitors. AID 2564. 480 tested, 7% active. shares compounds with APE1 inh-1;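 note: loss of thiazole orange fluorescence as the dye is displaced from duplex DNA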
EndoIV counter = Endo IV (E. coli) inhibition counter-screen; shares compounds with APE1 inh-1; E. coli Endo IV, fluorogenic AP-site DNA cleavage; Potency, µM (doses to about 27.1 µM), most hits filed as inhibitors; 560 tested, 4% active; AID 2565
APE1 inh-2 = APE1 (human) endonuclease inhibition, confirmation | purified APE1, fluorogenic abasic-site DNA cleavage | shares compounds with APE1 inh-1 | Potency, µM (series often up to 57.1 µM), hits mostly inhibitors | 750 tested, 44% active; note: nearly all actives have a fitted effect of over 30% in size
APE1 FP = APE1 (human) DNA binding inhibition, fluorescence polarization; shares compounds with APE1 inh-1; APE1 binding to TAMRA-labelled double-stranded DNA, fluorescence polarization displacement; Potency, µM (top dose mostly 28.5 µM), usual class: inhibitors; 480 tested, 7% active; AID 2573
Hits are given with their value; . = inactive; ? = inconclusive; / = no result given; ! = not confirmed by another sample; [ ] = remark or other dose. Rows were chosen to be rich in hits. Some 0.9% of all compounds tested hit in one or more screens of this group. Unless noted, calls come from the whole dose curve; as a rule, active = well fitted curve in the direction sought with a large enough effect; inconclusive = small, poorly fitted or top-dose-only effect, or another doubt; inactive = no such curve, though single readings can be large; an effect the other way counts as inactive or inconclusive.

SMILES	RECQ1 inh	TRb-SRC2 inh	GoLoco inh red	TexasRed fluor	BLM helicase inh	APE1 inh-1	DNA dye displace	EndoIV counter	APE1 inh-2	APE1 FP
O=C(CSc1nc(NS(=O)(=O)c2ccccc2)cc(=O)[nH]1)Nc1ccc(Cl)cc1	.	.	.	.	?	.	/	/	.	/
Cc1cccc(C)c1Nc1c(-c2ccc(O)cc2)nc2sccn12	/	.	/	.	.	/	/	/	/	/
Oc1ccc(COC2CCN(Cc3ccccc3)C2)c2cccnc12 (stereo unspecified)	/	/	/	/	/	.	/	/	/	/
COc1ccc2c(c1)c(=O)oc1cc3oc(C)c(C)c3cc12	.	.	.	.	.	?	.	.	5.6µM	.
Cc1cc(C=O)c(C)n1-c1ccc(Cl)c(C(=O)O)c1	28µM	.	.	.	.	5.6µM	.	.	8.9µM	.
O=C1NC(=S)S/C1=C\c1coc2ccc(O)cc2c1=O	.	.	.	.	.	.	/	/	/	/
N#Cc1c(NC(=O)CSc2ncnc3sccc23)oc(-c2ccco2)c1-c1ccco1	25µM	.	.	.	20µM	?	10µM	.	?	.
COc1ccc(CCNC(=O)c2sc3nc4n(c(=O)c3c2C)CCCC4)cc1OC	/	.	/	.	.	/	/	/	/	/
NC[C@@H](O)c1ccc(O)c(O)c1	14µM!	.	.	?	13µM!	1µM	/	.	4µM	/
O=C(Nc1ccccc1)c1ccc(CN2CCc3ccccc3C2)cc1	.	.	.	.	.	.	/	/	/	/
O=c1c2ccccc2nc(COc2ccccc2)n1/N=C/c1ccc(O)c(O)c1	28µM	.	.	.	.	?	?	.	?	.
COc1ccc(NC(=O)Cn2c(SCc3ccc(C)cc3)nc3cccnc32)cc1OC	/	.	/	.	.	/	/	/	/	/
COc1ccc(NC(=O)C(NS(=O)(=O)c2cccc3nsnc23)C(C)C)cc1 (stereo unspecified)	/	.	/	.	.	/	/	/	/	/
O=C(O)c1ccccc1-c1ccc(/C=c2\sc3nc4cc(Br)cnc4n3c2=O)o1	14µM	.	.	.	.	22µM	.	.	8.9µM	?
O=C(O)Cc1ccc(NC(=O)C2CC=CCC2C(=O)O)cc1 (stereo unspecified)	.	.	.	.	.	20µM	/	/	.	/
Cc1ccc2nc(NC(=O)c3ccc(N4C(=O)CCC4=O)cc3)sc2c1	.	.	.	.	.	.	/	/	/	/
O=C1NN(c2ccccc2)C(=O)/C1=C/c1ccc(-c2ccc(Cl)c(C(=O)O)c2)o1	?	.	.	.	.	13µM	?	.	22µM	?
COc1ccc(-c2nc3cc(C(C)C)ccc3o2)cc1NC(=O)COc1ccc(C)cc1C	/	.	/	.	.	/	/	/	/	/
CCCCCCCCCCCC(=O)OCC(O)C1OCC(O)C1O (stereo unspecified)	/	/	/	/	.	/	/	/	/	/
COc1cn(CC(=O)Nc2cc(C)ccc2C)c(CN2CCCCC2)cc1=O	/	.	/	?	.	/	/	/	/	/
COc1ccc(N=C2S/C(=C\c3ccc(C)o3)C(=O)N2CC(C)C)cc1	.	.	.	.	.	.	/	/	/	/
O=C(CSc1nnc(SCc2ccc(Cl)cc2)s1)N/N=C/c1c[nH]c2ccccc12	.	.	.	.	?	.	/	/	.	/
O=C1NN(c2ccccc2)C(=O)/C1=C/c1ccc(Sc2ccc(Cl)cc2)o1	?	.	.	.	.	.	/	/	/	/
O=C(O)C1(C(=O)Nc2ccc(Cl)cc2Cl)CC1	/	.	/	.	/	/	/	/	/	/
CCOc1ccc(-c2csc(NC(=O)c3ccc(S(=O)(=O)N4CCc5ccccc5C4)cc3)n2)cc1	.	.	.	.	.	.	/	/	/	/
SMILES	RECQ1 inh	TRb-SRC2 inh	GoLoco inh red	TexasRed fluor	BLM helicase inh	APE1 inh-1	DNA dye displace	EndoIV counter	APE1 inh-2	APE1 FP
O=C1COc2cc(S(=O)(=O)CCC(=O)NC3CCCCC3)c(Cl)cc2N1	/	.	/	?	.	/	/	/	/	/
CCC1=NNc2cccc3c(OC)ccc1c23	.	.	18µM	.	?	?	?	.	.	.
CC(=O)NN1C(=O)/C(=C/c2ccc(Br)o2)SC1=S	?	.	.	.	.	32µM	.	.	?	.
O=C(O)C1CC=CCC1C(=O)Nc1ccccc1 (stereo unspecified)	.	.	.	.	.	.	/	/	.	/
O=c1c(-c2c(O)cc(O)c3c(=O)cc(-c4ccc(O)cc4)oc23)c(-c2ccc(O)cc2)oc2cc(O)cc(O)c12	13µM	.	.	.	13µM	0.79µM	14µM	?	2µM	.
COc1ccc2nc(-c3ccc(N(C)C)cc3)sc2c1	.	/	/	/	.	.	/	/	/	/
Cn1nc([N+](=O)[O-])nc1S(C)(=O)=O	.	.	.	.	.	?	.	.	?	.
O=C(O)c1cc(-c2ccc(/C=N/N3C(=O)C4C5C=CC(CC5)C4C3=O)o2)ccc1Cl (stereo unspecified)	.	.	.	.	.	.	/	/	/	/
CN=c1scc(-c2ccccc2F)n1/N=C/c1ccc[nH]1	.	.	.	.	.	35µM	.	.	?	.
Cc1nnc(SCC(=O)Nc2nc(-c3ccccc3)cs2)n1N	.	.	.	.	.	.	/	/	/	/
CCCN(CCC)c1ccc(C2N=C(N)Nc3nc4ccccc4n32)cc1 (stereo unspecified)	/	.	/	.	.	/	/	/	/	/
O=C(O)c1cc(-c2ccc(/C=C3\NC(=O)N(c4ccccc4)C3=O)o2)ccc1Cl	25µM	.	.	.	.	25µM	/	/	?	/
Cc1cc(/C=N/NC(=O)c2cccc(N(C)C)c2)c(C)n1-c1cc(C(=O)O)cc(C(=O)O)c1	.	.	.	.	.	28µM	.	.	?	.
O=C(CSc1nc2ccccc2c(=O)[nH]1)Nc1ccc(C(=O)O)cc1	.	.	.	.	.	.	/	/	.	/
Nc1nc(Cl)nc2c1ncn2[C@@H]1O[C@H](CO)[C@H](O)[C@H]1O	.	.	.	.	/	.	/	.	.	/
O=C(NC(Cc1ccccc1)C(=O)O)c1ccc(S(=O)(=O)N2CCCC2)cc1 (stereo unspecified)	.	.	.	.	.	.	/	/	/	/
O=c1ccc2[n+]([O-])c3ccc(O)cc3oc-2c1	16µM	?	10µM	1.6µM[fluorescent]	/	25µM	.	?	13µM	0.018µM
O=C(O)c1ccccc1-n1cccc1C(=O)O	.	.	.	.	.	?	.	.	13µM	?
CCOC(=O)c1cc2c(=O)n3ccccc3nc2n(Cc2ccco2)c1=NC(=O)c1ccccc1OC	.	.	.	.	.	?	/	/	.	/

Compound activity as filed in PubChem.
